Screening results from PubChem.
NS1 function inh: qHTS Assay for Inhibitors of Influenza NS1 Protein Function | Potency, µM (titrated, usually from 46.1 µM), for the others: at the top dose activity, positive = more growth | 270,000 tested, 0.4% active | AID 2326, 2010; calls by dose curve; further: potency means the concentration at half of the fitted maximal effect; actives are rising curves; nearly all actives have a fitted effect of over 50% in size
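A cell-based growth assay was used: compounds that relieve NS1-induced slow growth of budding yeast raise OD600. Assay medium was yeast nitrogen base with ammonium sulphate and -URA supplement, pH 6.0, with 2% galactose.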
Cycloheximide cs: Cycloheximide Counterscreen for Small Molecule Inhibitors of Shiga Toxin; cell reporter, cycloheximide protein synthesis inhibition counterscreen; max response, %; 300,000 tested, 12% active; in the data active means max response mostly above about 13%, no sharp cut-off; inactive means mostly below about 14%; further: read at 38.3 µM for the half of the compounds with a filed dose; 0% is about no effect
Pf growth 96h: Primary qHTS for delayed death inhibitors of the malarial parasite plastid, 96 hour incubation | 320,000 tested, 6.9% active | Potency, µM (doses to about 28.7 µM), for inactives: at the highest dose activity change, negative = inhibition, most hits filed as inhibitors | P. falciparum luciferase reporter growth, 96 h; further: potency means the concentration at half of the fitted maximal effect; on the % scale 0 is the no-effect control and ±100 the full control effect
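Parasite growth measured via integrated firefly luciferase reporter in P. falciparum. Infected erythrocytes at 2% hematocrit, 0.05% parasitemia final were treated 96 hours at 37 C under 5% CO2, and luminescence was read.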
Pf growth 48h: Primary qHTS for delayed death inhibitors of the malarial parasite plastid, 48 hour incubation; Potency, µM (highest dose often 28.7 µM), inactives show top-dose activity change, negative = inhibition, usual class: inhibitors; P. falciparum luciferase growth in erythrocytes, 48 h; 310,000 tested, 5.9% active; AID 504832, 2011; further: potency means the concentration at half of the fitted maximal effect; on the % scale 0 is the no-effect control and ±100 the full control effect
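Compounds are pin-transferred into medium, infected erythrocytes (2% hematocrit, 0.1% parasitemia final) are added, and plates sit one parasite generation at 37 C in 5% CO2. Detection reagent is then added and luminescence measured.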
SARS PLpro yeast: qHTS of Yeast-based Assay for SARS-CoV PLP. Potency, µM (doses to about 32.9 µM), for the others: at the top dose activity, positive = growth rescue, usual class: activators. 330,000 tested, 0.19% active. S. cerevisiae expressing SARS-CoV PLpro, growth rescue; calls by dose curve; further: potency means the concentration at half of the fitted maximal effect; 0% is about no effect; nearly all actives have a fitted effect of over 55% in size
Shiga toxin inh: A qHTS for Small Molecule Inhibitors of Shiga Toxin; 290,000 tested, 9.2% active; Vero cells, Shiga toxin protein synthesis inhibition reporter; AID 2315, 2010; inhibition, % at 38.7 µM; in the data active means inhibition mostly above about 28%, no sharp cut-off; inactive means mostly below about 43%; further: 0% is about no effect
The depositor's hits bear a star; ? = inconclusive; / = no result given. In the library only some 21% were active in any assay of this set; here they are far more common. Unless noted, the call rests on the fitted dose curve; in most records, active means well fitted inhibition curve with a large enough effect; inconclusive means small, poorly fitted or top-dose-only effect, or another doubt; inactive means no such curve, though single readings can be large or run the other way.

SMILES | NS1 function inh | Cycloheximide cs | Pf growth 96h | Pf growth 48h | SARS PLpro yeast | Shiga toxin inh
C[C@H](O)CN(C)C | / | / | -13.0% | 5.8% | / | /
CC(C)(C)OC(=O)C[C@@H]1C/C=C\C[C@H](CC(=O)N(CCO)Cc2ccccc2)C(=O)N[C@@H](Cc2c[nH]c3ccccc23)COC1=O | / | / | / | / | 1.7% | /
C[C@H]1C=CC(=O)O[C@H]1c1ccccc1 | / | -3.3 | / | / | / | 15.9
O=C(c1ccc2nc(Cc3cccc(Cl)c3)oc2c1)N1CCC(O)CC1 | -0.5% | -0.7 | ? | -26.0% | 8.3% | -4.1
Cc1ccc(C(=O)NCCc2csc(C)n2)cc1 | 6.5% | 26.8* | 87.7% | 54.7% | 0.8% | 54.9*
CC(=O)N1CCN(c2ccc(Oc3ncnc4sccc34)cc2)CC1 | -23.0% | -3.9 | ? | / | 6.8% | -20.7
CSc1nc2c(cc1C#N)CCC2 | 1.4% | 2.4 | -8.1% | 20.5% | 2.0% | -10.4
Cc1ncc([N+](=O)[O-])n1CCN=[N+]=[N-] | 0.0% | / | / | / | / | /
Cc1cc(C)nc(SCc2ccc(C(=O)N/N=C/c3ccco3)cc2)n1 | 2.5% | -2.5 | ? | -33.5% | -0.5% | -12.4
COc1ccc(NC(=O)c2ccc(Cl)c(S(=O)(=O)NCC3CCCO3)c2)c(OC)c1 (configuration not stated) | 16.0% | -0.6 | 11.7µM* | ? | 6.4% | 2.4
CN(C)CCCN(C(=O)c1ccco1)c1nc(-c2ccc(Cl)cc2)cs1 | -7.1% | -7.0 | -6.9% | 0.0% | 1.3% | -5.6
COC(=O)c1ccc(CSC2=NC[C@@H]3[C@@H]4C(=O)N(C)C(=O)[C@@H]4[C@](Cc4ccccc4)(C(=O)OC)N23)cc1 | / | / | / | / | -4.1% | /
COc1cccc(-c2cc(C(=O)Nc3cccc(O)c3)no2)c1 | -35.7% | 22.8 | -12.7% | 222.1% | 2.9% | 33.3
CC(C)c1ccc(C(=O)NC2=NCCS2)cc1 | 8.1% | 53.4* | 16.0% | 221.7% | -6.4% | 63.3*
NC(=O)CC(NC(=O)c1cccc(Br)c1)c1ccc(N2CCN(c3ccccn3)CC2)c([N+](=O)[O-])c1 (configuration not stated) | -2.5% | -2.6 | ? | 1.4% | -12.4% | -6.4
Cc1cc(N2C(=O)C3C4CC(c5ccccc5)C(C4)C3C2=O)no1 (configuration not stated) | -3.9% | -3.6 | 4.1% | ? | 0.6% | -3.5
CC(=O)Oc1ccc(Oc2ccc(-c3noc(C)n3)cc2)cc1 | -16.0% | 32.1* | / | 61.1% | -4.3% | 82.6*
O=C1N(c2ccccc2C(F)(F)F)O[C@]1(c1ccccc1)C1CCCCC1 | / | / | 1.04µM* | ? | -2.2% | /
CCOc1ccc(Nc2nc(-c3cccnc3)cs2)cc1 | -5.1% | 40.2* | -3.6% | 48.0% | 13.4% | 57.4*
COc1cc(/C=N/NC(=S)Nc2cccc(S(=O)(=O)N(C)C)c2)cc(OC)c1O | 11.6% | 13.5 | 11.7µM* | -29.7% | 10.9% | -30.6
CCN(CC)C(=O)c1ccc(NC(=O)Nc2ccccc2F)cc1 | / | 16.0* | 413.8% | 253.2% | -26.9% | 39.5
COc1ccc(C2CC(c3ccccc3)Oc3cc4c(cc32)OCO4)cc1 (configuration not stated) | / | 23.0 | / | / | / | 21.5
CC(Cc1ccccc1)NC(=O)/C=C/c1ccc([N+](=O)[O-])cc1 (configuration not stated) | 4.7% | -3.5 | 1.3% | 1.1% | 18.5% | 15.9
O=C(CCCCC(=O)NC1CCCC1)NC1CCCC1 | 4.9% | -2.9 | -28.3% | 10.2% | 0.9% | 6.2
COc1cc(C=O)ccc1OC(=O)c1cccnc1 | -17.1% | -0.9 | 7.1% | ? | -1.6% | /
SMILES | NS1 function inh | Cycloheximide cs | Pf growth 96h | Pf growth 48h | SARS PLpro yeast | Shiga toxin inh
COc1ccc(C(=O)Nc2ccnn2C2CCN(C(=O)CCC(F)(F)F)CC2)cc1 | -5.8% | 24.2* | 34.2% | 21.8% | 1.7% | 42.2*
O=C(CCCOc1ccccc1)N1CCCCC1 | -12.1% | 54.8* | 29.6% | / | 6.6% | 17.2
Cc1cc(=O)[nH]c(N=N/C(=N/Nc2ccccc2C)c2ccccc2)n1 | -3.9% | 8.0 | / | -4.6% | -3.5% | -13.9
Cc1ccc(NC(=O)NCc2cccnc2)cc1Cl | 1.4% | 32.1* | -4.3% | 17.6% | -5.3% | 38.5*
CCCNC(=O)COC(=O)c1[nH]c(C)c(C(=O)OCC)c1C | 0.0% | 7.2 | -25.3% | / | 6.0% | -7.5
Cn1c(NN=O)nc2ccccc21 | 7.2% | 28.3* | ? | 11.7µM* | 0.0% | 48.5*
CCCCNC(=O)COC(=O)c1c2c(nc3ccccc13)CCC2 | 24.6% | -2.7 | ? | ? | -0.8% | 22.6
O=c1c(Cl)nc2cc(Cl)ccc2n1CCNc1ncc(C(F)(F)F)cc1Cl | -50.2% | -3.1 | ? | 13.1µM* | 5.6% | -4.8
CCc1ccc(/C=C2/SC(=S)N(CC(=O)Nc3nc4ccccc4s3)C2=O)cc1 | 9.8% | 21.7* | 201.4% | 51.5% | -3.7% | 78.0*
Cc1cc(C)cc(OC(C)C(=O)Nc2ccc(S(=O)(=O)Nc3cc(C)nc(C)n3)cc2)c1 (configuration not stated) | -9.3% | -2.1 | 13.1µM* | 1.4% | -12.2% | -1.6
Cc1ccc(C)n1CCN1CCN(C(=O)CSc2nc3ccccc3nc2N2CCOCC2)CC1 | ? | -1.0 | -1.3% | 11.7µM* | 5.8% | 11.6
Fc1cc(F)c(C2SCCN2C(=S)Nc2cccc(C(F)(F)F)c2)c(F)c1 (configuration not stated) | 2.6% | -1.4 | 2.94µM* | ? | -1.5% | 15.3
CCc1noc(C)c1C(=O)Nc1ccc(Cl)c(S(=O)(=O)N2CCCCC2)c1 | / | / | ? | 9.28µM* | 1.2% | /
CCN1CCN(c2ccc(NC(=O)c3ccc(OC)c(S(=O)(=O)N4CCCC4)c3)cc2)CC1 | / | / | ? | 4.1% | -3.7% | /
CCCc1cc(=O)oc2cc(OCC(=O)Nc3ccccn3)ccc12 | -7.7% | 25.0* | 181.3% | 101.3% | 2.8% | 66.5*
COc1ccc(OC)c(CN2CCN(C(=O)COc3cccc(C)c3)CC2)c1 | -3.0% | 2.0 | -27.1% | -10.7% | 4.7% | 8.4
CCOc1ccc(NC(=O)c2cc(S(=O)(=O)N3CCOCC3)cn2C)cc1 | 6.0% | -4.5 | 106.4% | -10.8% | -0.9% | -1.5
O=c1c2cnn(-c3ccccc3)c2nc(-c2ccco2)n1-c1ccccc1 | 0.4% | -0.9 | 10.4µM* | 10.4µM* | -1.0% | 11.8
COc1cc(C2Nc3ccccc3NC3=C2C(=O)CC(C)(C)C3)cc(OC)c1OC(C)=O (configuration not stated) | 18.5% | -2.4 | ? | 127.9% | 0.2% | -18.6
Cc1ccc([N+](=O)[O-])c(OCCN2CCc3ccccc3C2)c1 | -21.6% | 16.0* | ? | 25.4% | 0.2% | 30.1
